Records with an inconclusive call do not appear. Calls of active or inactive are those of the source. The call rests on the fitted dose curve; in most records, active means well fitted cell-killing curve with a large enough effect; inconclusive means small, poorly fitted or top-dose-only effect, or effect the other way; inactive means flat fitted curve, though single readings scatter.
These molecules were tested on C33A (assay: Primary qHTS to identify gynecologic anti-cancer compounds using libraries of approved drugs and bioactive compounds (AID 1345084; further: nearly all actives have a fitted effect of over 55% in size)). Conditions: Gynecologic cancer cell panel viability, ATPlite luminescence, 48 h; series mostly up to 57.5 µM; activity change, negative = cytotoxicity: at the top concentration.
Summary of the method: (§1)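 Cells, 1,000 per well, were allowed to settle for 16 h at 37 C before compound addition. Five concentrations were tested for 48 h, and viability was read by ATPlite luminescence after 15 min at room temperature.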
On the % scale 0 is the no-effect control and ±100 the full control effect.

Row | Structure (SMILES) | activity change, negative = cytotoxicity
1 | CC(C)CC(=O)n1cc(C(N)=O)c(=O)cc1C(O)c1ccccc1 (stereo not given) | 3.67% [at 38.5 µM] (inactive)
2 | CC(C)C(C#N)O[C@@H]1O[C@H](CO[C@@H]2OC[C@](O)(CO)[C@H]2O)[C@@H](O)[C@H](O)[C@H]1O (stereo not given in full) | 5.83% [at 38.5 µM] (inactive)
3 | COc1ccc(/C=C/C(=O)O[C@H]2[C@@H]3C=CO[C@@H](O[C@@H]4O[C@H](CO)[C@@H](O)[C@H](O)[C@H]4O)[C@@H]3[C@@]3(CO)O[C@@H]23)cc1O | -2.46% [at 25.3 µM] (inactive)
4 | C=C1CC23CC1(O)CCC2C1=CC2OC(=O)C(C)(C2O)C1C3C(=O)O (stereo not given) | 4.01% [at 38.5 µM] (inactive)
5 | COc1cc(/C=C/C(=O)OC[C@H]2O[C@H](O[C@]3(CO)O[C@H](CO)[C@@H](O)[C@@H]3O)[C@H](O)[C@@H](O)[C@@H]2O)cc(OC)c1O | 7.78% [at 25.3 µM] (inactive)
6 | C(#Cc1cccc(CN2CCOCC2)c1)CCN1CCCCC1 | 3.5% (inactive)
7 | COc1cc(C)c(C(=O)O[C@H]2[C@@H](O)[C@H](n3ccc(=O)[nH]c3=O)O[C@@H]2CO)c(OC)c1 | 0.514% [at 25.3 µM] (inactive)
8 | C[C@@]12C[C@]3(O)O[C@H](O1)[C@]1(COC(=O)c4ccccc4)[C@H]3C[C@@]12O[C@@H]1O[C@H](COC(=O)c2ccccc2)[C@@H](O)[C@H](O)[C@H]1O | 3.84% [at 25.3 µM] (inactive)
9 | C[C@@H]1O[C@@H](O[C@H]2[C@H](O)[C@@H](C(=O)O)O[C@@H](O[C@H]3CC[C@@]4(C)C(CC[C@]5(C)C4CC=C4C6CC(C)(C)CC[C@]6(C(=O)O)CC[C@]45C)C3(C)C)[C@@H]2O[C@@H]2O[C@H](CO)[C@@H](O)[C@H](O)[C@H]2O)[C@H](O)[C@H](O)[C@H]1O (stereo not given in full) | 0.0448% [at 11.6 µM] (inactive)
10 | CC(=O)N1CCN(NC(=O)c2ccc(F)cc2)CC1 | -0.158% (inactive)

The molecules below were run on CAOV3 in the same assay as above. Conditions: Gynecologic cancer cell panel viability, ATPlite luminescence, 48 h; series mostly up to 57.5 µM; activity change, negative = cytotoxicity: at the top concentration.
Summary of the method: as §1

Row | Structure (SMILES) | activity change, negative = cytotoxicity
11 | C[C@]12CCC[C@](C)(C(=O)O)C1CCC13C=C(CO)C(CCC12)C3 (stereo not given in full) | 6.6% [at 38.5 µM] (inactive)
12 | O=C(c1ccc(C#Cc2cccc(F)c2)cn1)N1CC2CC2C1 (stereo not given) | -5.4% (inactive)
13 | C[C@H]1[C@H](C)CC[C@]2(C(=O)O)CC[C@]3(C)C(=CC[C@@H]4[C@@]5(C)C[C@@H](O)[C@H](O)[C@@](C)(CO)[C@@H]5CC[C@]43C)[C@H]12 | -0.928% (inactive)
14 | C/C=C/C=C/C(CC(=O)O)Nc1ccc(C=O)cc1 (stereo not given) | -4.74% (inactive)
15 | C[C@@H]1O[C@@H](O[C@H]2[C@H](OC(=O)[C@]34CCC(C)(C)C[C@H]3C3=CCC5[C@@]6(C)C[C@H](O)[C@H](O[C@@H]7O[C@H](CO)[C@@H](O[C@@H]8O[C@H](CO)[C@@H](O)[C@H](O)[C@H]8O)[C@H](O)[C@H]7O)[C@@](C)(CO)C6[C@H](O)C[C@@]5(C)[C@]3(C)C[C@H]4O)OC[C@H](O)[C@@H]2O)[C@H](O)[C@H](O)[C@H]1O[C@@H]1OC[C@@H](O)[C@H](O[C@@H]2OC[C@](O)(CO)[C@H]2O)[C@H]1O (stereo not given in full) | 18.5% [at 6.55 µM] (inactive)
16 | CC(C)(O)c1ccc2c(c1)C(=O)CC1[C@](C)(CO)CCC[C@]21C (stereo not given in full) | 12.9% [at 38.5 µM] (inactive)
17 | CC(=O)C1CCC2(C)C3=C(CCC12C)C1(C)CCC(=O)C(C)(C)C1CC3 (stereo not given) | 1.93% [at 38.5 µM] (inactive)
18 | C[C@@H]1C/C=C/C=C\C=C\C=C\[C@H](O[C@@H]2O[C@H](C)[C@@H](O)[C@H](N)[C@@H]2O)C[C@@H]2O[C@](O)(C[C@@H](O)C[C@H]3O[C@@H]3/C=C/C(=O)O1)C[C@H](O)[C@H]2C(=O)O | -18.2% [at 25.3 µM] (inactive)
19 | COC(=O)C[C@@H]1C(C(=O)O)=CO[C@@H](O[C@@H]2O[C@H](CO)[C@@H](O)[C@H](O)[C@H]2O)/C1=C\COC(=O)/C=C\c1ccccc1 | -19.7% [at 25.3 µM] (inactive)
20 | CC1CCC2C(C(=O)O)=CC3C(O)C(C)(C)CC123 (stereo not given) | 5.02% (inactive)
21 | CC(C)(O)/C=C1/C(=O)C(C)(C)C(=O)C(C)(C)C1(O)O[C@@H]1O[C@H](COC(=O)c2cc(O)c(O)c(O)c2)[C@@H](O)[C@H](O)[C@H]1O (stereo not given in full) | 5.73% [at 25.3 µM] (inactive)
22 | Cc1cc(O)c(C(C)C)cc1O[C@@H]1O[C@H](CO)[C@@H](O)[C@H](O)[C@H]1O | 3.06% [at 38.5 µM] (inactive)
23 | O=C1CC(c2ccc([N+](=O)[O-])cc2)=NN1c1ccccc1 | 8.5% (inactive)
24 | C=C1[C@H]2[C@H](O[C@@H]3O[C@H](COC(=O)/C=C/c4cc(OC)c(O)c(OC)c4)[C@@H](O)[C@H](O)[C@H]3O)OC=C(C(=O)O)[C@H]2C[C@@H]1O | 6.06% [at 25.3 µM] (inactive)
25 | C/C=C(\C)C(=O)OC[C@H]1O[C@H](O[C@H]2O[C@H](CO)[C@@H](OC(=O)/C(C)=C/C)[C@H](O)[C@H]2O[C@@H]2O[C@H](CO)[C@@H](O)[C@H](O)[C@H]2O)[C@H](O[C@@H]2O[C@H](CO)[C@@H](O)[C@H](O)[C@H]2O)[C@@H](O)[C@@H]1O | 17% [at 11.6 µM] (inactive)

Reference: PubChem BioAssay (NCATS)
